High-throughput results: PubChem, National Center for Advancing Translational Sciences (NCATS)
A selection: hits, their analogues and other compounds. The true share with any hit is near 19%.
IL-1B inflam inh: qHTS for Inhibitors of Inflammasome Signaling: IL-1-beta AlphaLISA Primary Screen; THP-1 LPS/ATP IL-1B secretion, AlphaLISA, 16 h; stronger effect = lower value; activity change, % at 57.5 µM; 360,000 tested, 4.7% active; AID 743279, 2014; in the data active means activity change below about -50%; inconclusive means mostly about -30% to -49%
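Secreted IL-1B measured by AlphaLISA bead assay after 16 h compound exposure of THP-1 cells; compounds (final up to 57.5 uM) added 1 h before LPS (250 ng/mL) and ATP (1.25 mM) stimulation; lower signal means less secretion.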
TDP1 block: qHTS Assay for Inhibitors of Tyrosyl-DNA Phosphodiesterase (TDP1). Tyrosyl-DNA phosphodiesterase 1 (Homo sapiens), Q9NUW8. recombinant TDP1, AlphaScreen DNA substrate cleavage. Potency, µM (series often up to 130 µM), hits mostly inhibitors. 350,000 tested, 0.28% active; further: nearly all actives have a fitted effect of over 40% in size
Target sequence (Q9NUW8 whole entry, looked up): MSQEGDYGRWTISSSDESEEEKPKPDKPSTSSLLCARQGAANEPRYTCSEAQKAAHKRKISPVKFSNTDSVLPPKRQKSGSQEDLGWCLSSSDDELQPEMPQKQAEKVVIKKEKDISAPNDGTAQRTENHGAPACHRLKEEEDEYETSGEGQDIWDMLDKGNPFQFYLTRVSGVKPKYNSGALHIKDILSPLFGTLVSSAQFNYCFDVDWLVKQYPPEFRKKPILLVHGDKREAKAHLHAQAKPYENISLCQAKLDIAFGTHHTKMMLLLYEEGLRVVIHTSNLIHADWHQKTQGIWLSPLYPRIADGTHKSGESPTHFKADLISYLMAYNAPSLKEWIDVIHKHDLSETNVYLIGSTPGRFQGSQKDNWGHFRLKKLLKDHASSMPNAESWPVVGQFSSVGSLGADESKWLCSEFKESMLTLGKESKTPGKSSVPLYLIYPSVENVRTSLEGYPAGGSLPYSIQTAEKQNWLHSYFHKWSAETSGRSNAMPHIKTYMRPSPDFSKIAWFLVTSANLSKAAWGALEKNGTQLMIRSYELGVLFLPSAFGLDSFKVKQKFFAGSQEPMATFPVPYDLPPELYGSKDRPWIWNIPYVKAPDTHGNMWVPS
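Compounds were preincubated with Tdp1 (1 nM final) for 15 min at room temperature before substrate (15 nM final) started a 5 min reaction; beads (10 ug/ml final) were then added for 10 min before AlphaScreen detection.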
TDP1 cell CPT: qHTS for Inhibitors of human tyrosyl-DNA phosphodiesterase 1 (TDP1): qHTS in cells in presence of CPT | chicken DT40 Tdp1-/-;hTDP1 cells + 20 nM CPT, ATP luminescence, 48 h | Potency, µM (doses to about 46.2 µM), actives largely listed as inhibitors | 420,000 tested, 12% active | AID 686979, 2013; further: nearly all actives have a fitted effect of over 55% in size
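Chicken DT40 Tdp1-/- cells complemented with human TDP1, 400 cells/well, exposed to compounds plus 20 nM camptothecin for at least 48 h at 37 C; viability read as ATP content by CellTiter-Glo luminescence.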
Giardia killer: Small Molecules that selectively kill Giardia lamblia: qHTS; Giardia lamblia trophozoite viability; activity change, % at 7.66 µM, hits read low; 340,000 tested, 0.15% active; in the data active means activity change below about -80%; inconclusive means between about -30% and that limit;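 further: parasites exposed to compound for two days anaerobically before the ATP read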
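Luminescence from cellular ATP indicates surviving trophozoites (100 cells/well) following 48 hrs anaerobic compound treatment at 37 deg C; signal develops 15-30 min at room temperature.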
TDP1 cell noCPT: qHTS for Inhibitors of human tyrosyl-DNA phosphodiesterase 1 (TDP1): qHTS in cells in absence of CPT; Potency, µM (series often up to 46.2 µM), usual class: inhibitors; 420,000 tested, 15% active; DT40 Tdp1-/- hTDP1 cells, no CPT, ATP luminescence, 48 h; further: nearly all actives have a fitted effect of over 55% in size
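Chicken DT40 Tdp1-/- cells complemented with human TDP1, screened without camptothecin (DMSO vehicle only), 400 cells/well. Compounds pin-transferred, cells incubated at 37 °C for at least 48 hr. Growth read as ATP-dependent luminescence (CellTiter-Glo, 30 min at RT).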
ELG1 repair inh: qHTS screen for small molecules that inhibit ELG1-dependent DNA repair in human embryonic kidney (HEK293T) cells expressing luciferase-tagged ELG1; HEK293T ELG1-luciferase reporter, luminescence, 16 h; DNA damage induced by 5-fluorouridine; Potency, µM (doses to about 46.1 µM), usual class: inhibitors; 330,000 tested, 2.3% active; further: nearly all actives have a fitted effect of over 55% in size
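Step one: seed 2,000 cells per well. Step two: pin-transfer compound or DMSO alongside 5-fluorouridine. Step three: incubate 16 hr, 37 °C, 5% CO2. Step four: add ONE-Glo, wait 30 min, read luminescence.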
Hits are given with their value; . = inactive; ? = inconclusive; / = no result shown; ! = not active in a repeat; [ ] = another dose, or the depositor's remark. Unless noted, the call rests on the fitted dose curve; in most records, active means well fitted curve in the direction sought with a large enough effect; inconclusive means small, poorly fitted or top-dose-only effect, or another doubt; inactive means no such curve, though single readings can be large; an effect the other way counts as inactive or inconclusive.

SMILES | IL-1B inflam inh | TDP1 block | TDP1 cell CPT | Giardia killer | TDP1 cell noCPT | ELG1 repair inh
COCCN(C(=O)COC(=O)COc1ccc2c(c1)CCC2)c1c(N)n(Cc2ccccc2)c(=O)[nH]c1=O | . | / | . | . | . | .
COc1cc(OC)cc(-c2c(-c3cccs3)c3cc(-c4ccc(OCc5ccccc5)cc4)ccc3n2C)c1 | . | . | . | . | . | ?
Cc1ccc2nc3c(cc(C(=O)NC4CCCC4)c(=N)n3C3CCCCC3)c(=O)n2c1 | . | / | ? | . | ? | ?
Cc1cccc(N2CCN(C(=O)CC(NC(=O)c3ccccc3)c3ccccc3)CC2C)c1 (stereo not given) | . | . | ? | . | 29.1µM | .
COc1ccc(C(=O)Oc2c(Sc3ccccc3)c(C)nn2-c2ccccc2)c(OC)c1 | / | . | 18µM | / | ? | /
O=C(Cn1nnc2ccccc2c1=O)N[C@H](C(=O)O)c1ccccc1 | . | / | ? | . | . | .
Cc1ccccc1CNC(=O)c1nn(-c2ccccc2F)nc1CO | / | . | . | / | . | /
Clc1ccc(SCCOCCN2CCCCC2)cc1 | . | . | ? | . | 16µM | .
COC(=O)[C@H](Cc1ccccc1)NCCCn1cnc(C(=O)Nc2ccc(C)c(C)c2)n1 | . | / | ? | . | 18µM | /
COc1cccc(C2C(C(=O)Nc3ccccc3OC)=C(C)Nc3nc(-c4ccco4)nn32)c1 (stereo not given) | / | / | ? | / | 18µM | /
CN(C)c1cc[n+](CC(=O)c2ccc(Br)cc2)cc1 | . | . | 16µM | . | ? | 9.2µM
CCOc1ccc(Cc2c(C)[nH]c3ccc(C(=O)O)cc3c2=S)cc1 | . | . | . | . | . | .
Cc1ccc(C(C)C)cc1S(=O)(=O)NCc1ccccn1 | . | . | . | . | ? | ?
CCOc1ccc(CCNC(=O)c2ccc3c(c2)N(Cc2ccc(C)cc2)CCS3)cc1 | / | . | 18µM | / | ? | /
O=C1C=C(c2ccc3c(c2)OCO3)CCC1 | . | / | . | . | . | /
CC(=O)c1ccc(NC(=O)Nc2sc3nc4n(c(=O)c3c2C)CCC(C)CC4)cc1 (stereo not given) | / | . | 5.8µM | / | 8.2µM | /
O=C(COC(=O)c1ccccc1Nc1ccccc1)c1ccccc1 | -60 | / | . | . | . | ?
N=c1c2c(ncn1CCCO)Oc1ccc3ccccc3c1C2c1ccccc1 (stereo not given) | -56 | . | ? | . | ? | ?
Cc1ccccc1CN(C)CC(=O)Nc1c(C)cccc1C(C)C | -86 | . | ? | . | 3.3µM | .
O=C(Cc1csc(NC(=O)c2ccc(F)cc2)n1)NO | . | . | ? | . | ? | .
COc1ccc(OC)c(Nc2nc3ccccc3n3c(C)nnc23)c1 | / | .[12.3 µM] | . | / | . | /
Nc1c(C(=O)c2ccccc2)sc(Nc2ccc(Cl)c(Cl)c2)c1C(=O)Nc1ccccc1 | / | . | ? | / | 4.1µM | /
Cc1ccc(-n2ncc(C(=O)N3CCC(c4ccccc4)C3)c2C2CCN(C(=O)OC(C)(C)C)CC2)cc1 (stereo not given) | / | . | 15µM | / | 23µM | /
O=C(COC(=O)c1cccc(S(=O)(=O)N2CCCC2)c1)NCc1ccccc1 | . | . | . | . | . | .
O=C(CNC(=O)c1ccc(Cl)cc1Cl)OCN1C(=O)c2ccccc2C1=O | . | .[0.505 µM] | . | . | . | .
SMILES | IL-1B inflam inh | TDP1 block | TDP1 cell CPT | Giardia killer | TDP1 cell noCPT | ELG1 repair inh
Cc1ccc(Cn2nnc3c(=O)[nH]c(C4CCN(C(=O)Cc5cccs5)CC4)nc32)cc1 | . | . | ? | . | . | .
CSC1=N/C(=C\c2cccc(Cl)c2)C(=O)N1N(C)C | . | . | ? | . | 21µM | .
CCc1ccc(S(=O)(=O)Nc2cccc(-c3ccc(N4CCOCC4)nn3)c2)cc1 | / | . | 8.2µM | / | ? | /
Cc1ccc(S(=O)(=O)NCC2CCCO2)cc1 (stereo not given) | . | / | . | . | . | .
O=C(CC1SC(N2CCCCC2)=NC1=O)Nc1cccc(C(=O)N2CCCC(C(F)(F)F)C2)c1 (stereo not given) | . | / | ? | . | . | /
Cc1ccc(Cl)cc1N1CCN(C(=O)c2noc3c2CCCC3)CC1 | / | . | 12µM | / | ? | /
